# What was measured:
# [1] = biological target: T1, Aspartate--tRNA(Asp/Asn) ligase (Mycobacterium tuberculosis (strain ATCC 25618 / H37Rv)) (UniProt P9WFW3); assay: Assay for Asp RNA synthetase-1 from Mycobacterium tuberculosis; assay type: functional; design: scale not given: direction of the effect not stated beside the values; conditions: 30 µM; further: in the data most compounds retested in dose-response had high values
# T1 sequence (whole entry): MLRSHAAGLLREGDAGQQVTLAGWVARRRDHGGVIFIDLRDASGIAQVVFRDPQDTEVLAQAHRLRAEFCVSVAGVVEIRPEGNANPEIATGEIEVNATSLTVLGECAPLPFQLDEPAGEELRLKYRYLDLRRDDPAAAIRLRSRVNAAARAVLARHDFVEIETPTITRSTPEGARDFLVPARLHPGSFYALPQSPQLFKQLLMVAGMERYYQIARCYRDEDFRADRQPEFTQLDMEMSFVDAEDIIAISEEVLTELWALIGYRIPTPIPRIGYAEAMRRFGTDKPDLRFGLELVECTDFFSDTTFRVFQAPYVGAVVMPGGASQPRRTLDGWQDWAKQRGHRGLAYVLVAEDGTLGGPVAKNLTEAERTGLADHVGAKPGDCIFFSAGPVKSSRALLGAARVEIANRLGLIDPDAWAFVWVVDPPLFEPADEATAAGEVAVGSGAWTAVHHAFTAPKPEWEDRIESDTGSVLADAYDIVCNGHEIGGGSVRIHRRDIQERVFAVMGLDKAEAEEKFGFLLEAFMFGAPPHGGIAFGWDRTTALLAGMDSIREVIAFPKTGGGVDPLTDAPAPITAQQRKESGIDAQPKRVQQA
# [2] = biological target: Shiga toxin 2 (Escherichia coli O157:H7) (UniProt P09385+P09386); assay: E. coli 0.157:H7 Shiga Toxin SOP - stx2 screening assay; assay type: functional; design: scale not given: direction of the effect not stated beside the values; conditions: 30 µM
Compound,Percent Effect [1] [%],Percent Effect [2] [%]
CCn1cc2c(n1)C(COC)CN(Cc1ccccn1)C2 (configuration not stated),7.76,-16.8
CCCS(=O)(=O)N1CCN(c2cc(-n3nc(C)cc3C)nc(C)n2)CC1,-3.15,-4.71
Cc1ccc(C(=O)NCCS(C)(=O)=O)c(=O)[nH]1,-3.5,-4.7
Cn1ccnc1CC1CCCN(C(=O)Nc2cccn(C)c2=O)C1 (configuration not stated),2.75,-3.01
CC(=O)N1CCN(C)CC(COCc2ccccc2)C1 (configuration not stated),-1.62,-22.4
CN1CCCC[C@@H]2[C@H]1[C@@H](c1ccccc1)CCN2C(=O)c1cnccn1,0.342,-18.3
CC(C)CS(=O)(=O)CC(=O)N(C)Cc1ccc(OC(F)F)cc1,-0.457,4.95
Cc1ccccc1-c1cc(NC(=O)CC(C)C)n(CCO)n1,-0.569,-1.82
Cc1nn(-c2ccccc2)c(C)c1CNC1CCc2ncnn2C1 (configuration not stated),-2.94,4.77
CS(=O)(=O)NCc1cnc2n1CCN(Cc1ccsc1)CC2,-2.39,-23.6
Cc1nc(CCCNC(=O)C2CC(=O)N(C(C)(C)C)C2)sc1C (configuration not stated),-1.3,-11.5
Cc1nc(C2CCCN(C(=O)c3sccc3C3CC3)C2)no1 (configuration not stated),-0.613,0.602
O=C(C[C@@H]1COC[C@H]2CN(Cc3ccncc3)C[C@@H]12)N1CCOCC1,-4.65,-32
Cn1cc(CCNC(=O)NCc2nnc3n2CCC3)cn1,-2,5.89
COc1ccccc1CC(=O)NS(=O)(=O)c1cncc(Br)c1,-6.19,10.1
CN1CCC/C1=N\S(=O)(=O)c1ccc(NC(=O)CCc2cccs2)cc1,1.3,-144
CC(=O)N1CCCN(C(=O)c2cnc3n[nH]c(C)c3c2)CC1,-0.871,19.4
O=C(O)CC1CN(Cc2ccccc2)CCO1 (configuration not stated),-0.183,-5.59
c1ccc(-c2nc(CN3CCCC(Cn4cncn4)C3)co2)cc1 (configuration not stated),0.247,-67.5
Cc1cccc(NC(=O)CNC(=O)Cn2ncc(Cl)c(Cl)c2=O)c1C,9.53,-21.2
O=C(NC1CCC1)[C@@H]1C[C@@H]2CCN(Cc3cccs3)C[C@@H]2O1,-2.46,-16.7
O=C(CC1CCCC1)N1CCCC(c2n[nH]c3nccnc23)C1 (configuration not stated),-1.74,19.5
N#Cc1cn(C2CC2)c(=O)n(CC(O)c2ccccc2F)c1=O (configuration not stated),0.3,14.2
O=c1cc(CN2CCCC(CCc3c(F)cccc3F)C2)[nH]c(=O)[nH]1 (configuration not stated),3.07,-12.7
Cn1cccc1C(=O)N1CCC2(CC1)CN(c1ccccn1)CCO2,7.46,-7.72
Cn1cc(CN2CCOC3(CCCN(C(=O)c4ccco4)C3)C2)cn1 (configuration not stated),-0.297,-4.96

Compound,Percent Effect [1] [%],Percent Effect [2] [%]
Cc1nn(C)c(N(C)C)c1CNCc1cccc(CN(C)C(C)C)c1,2.27,5.42
Cn1ncc2c(=O)[nH]c(N3CCN(C(=O)c4ccsc4)CC3)nc21,1.3,13.3
Cn1ccc(CN2CCCC2c2ccc3c(c2)OCCCO3)cc1=O (configuration not stated),-1.54,-60
COCCCn1c(CN2CCCC(O)C2)cnc1S(=O)(=O)C1CCCC1 (configuration not stated),4.61,-11.3
CC(=O)N1CCN(C(=O)C(C)n2cncn2)CC1 (configuration not stated),-4.44,1.67
COc1ccc(C(=O)N2CCCC(C)C2)cc1F (configuration not stated),0.26,13.7
Cc1nccc(N2CCC(=O)N(Cc3ccc(F)cc3)C(C(C)C)C2)n1 (configuration not stated),-2.67,-4.25
COC(=O)c1ccc2ccn(CC3CCCO3)c(=O)c2c1 (configuration not stated),7.1,6.53
COc1ccc(CCN2CCCC2Cn2nc(C)nc2C)cc1 (configuration not stated),-3.2,-22.5
CNC(=O)C(C)(C)NC(=O)c1cc(OCC2CCC2)cc(C(=O)OC)c1,9.31,7.4
COCC(=O)N1CCC[C@]2(C(=O)N(C)C)CN(c3ccccn3)C[C@@H]2C1,-2.71,-6.93
CCN1CCN(C2CCN(Cc3nc(-c4ccoc4)no3)CC2)C1=O,1.49,22.7
O=C(NC[C@]12COC[C@H]1CN(Cc1nccs1)C2)N1CCCC1,1.45,-23.5
CN(C)Cc1cc(=O)n2c(n1)CN(C(=O)Cc1ccsc1)CCC2,-1.04,-17
COc1ccc(C2=CCN(C(=O)C3CCN(C)C(=O)C3)CC2)cc1 (configuration not stated),3.17,27.5
CNC(=O)C1CCN(C(=O)c2cccn2Cc2cccs2)CC1,0.91,11.1
CC(=O)N1CCC(Cc2cnc(-c3c(C)nn(C)c3C)cn2)C1 (configuration not stated),-3.46,-8.45
COCC1CC2(CCN(Cc3cnn(C)c3)CC2)CN1C(C)C (configuration not stated),10.7,-9.26
Cc1nccn1C1CCCN(C(=O)COCC(F)(F)F)C1 (configuration not stated),-1.01,-10.2
CC(C)N(CC(N)=O)Cc1csc(Cc2ccccc2)n1,0.228,12
CCCC(C)C(=O)NCc1cn2cc(Br)ccc2n1 (configuration not stated),1.41,-63.8
FC1(F)CCN(Cc2ccncc2)CC12CCN(Cc1ccccn1)C2 (configuration not stated),4.66,-2.47
COCC(=O)N1CCC(c2noc3nc(C)cc(C(F)(F)F)c23)CC1,3.71,-10.9
Cn1cc(CN2C[C@@H]3COC[C@]3(CNC(=O)c3ccsc3)C2)cn1,0.656,-3.31
CCc1nc(CN(C(C)=O)C2CCN(Cc3cnc(C)cn3)C2)no1 (configuration not stated),-0.742,-16.6
